Data as given in PubChem BioAssay (NCI).
Compounds without any hit were thinned out: in the full panel of roughly 79,000, 15% have a hit. A number with no mark means an inactive call. Calls of active or inactive are those of the source. Rule as the data show it: active = growth inhibition above about 70%; inactive = the rest.

Experiment: NCI Yeast Anticancer Drug Screen. Data for the wt1 strain (AID 149);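 also: 0% = growth of vehicle-treated wt1 cultures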
Settings: S. cerevisiae wt1 strain (SPY 50644) growth inhibition; at 3.7 µM; stronger effect = higher value
How it was run: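 Measured: growth of wt1 yeast under compound versus vehicle treatment, reported as inhibition.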

Point of comparison: `CC(Br)C(=O)c1ccc2cc(Br)c3ccccc3c2c1` (stereo not given), growth inhibition 0%. Against it:
- S=C(S)NN1CCOCC1 — higher, 29%
- COc1cc2c3c(cccc3c1)C(=O)N(CCN(C)C)C2=O — lower, -11%
- COC(=O)C1=C(C)NC(C)=C(C(=O)OCCCN2CCC(c3ccccc3)(c3ccccc3)CC2)C1c1cccc([N+](=O)[O-])c1 (stereo not given) — lower, -5%
- c1ccc2c(c1)Oc1cccc3cccc-2c13 — higher, 1%
- CN(C)CCOc1ccc2c(c1)C/C(=C/c1ncc([N+](=O)[O-])n1C)C2=O — higher, 5%
- Cc1ccc(CCC2=CCCc3c2ccc2ccccc32)cc1 — lower, -4%
- CNC(=O)OCc1c(COC(=O)NC)c(-c2ccc(Cl)c(Cl)c2)n2c1CCC2 — lower, -56%
- Clc1ccccc1C1OC1c1ccccc1Cl (stereo not given) — lower, -49%
- O=[N+]([O-])c1cc(CCl)ccc1CCl — higher, 8%
- O=C1C=CC(=O)c2c(O)c(Nc3ccc(OC(F)(F)F)cc3)c(Cl)c(O)c21 — higher, 22%
- S=c1[nH]nc(Nc2ccc(Cl)cc2)s1 — higher, 4%
- Cn1ccnc1Oc1ccc(Cl)cc1 — higher, 5%
- BrCc1cccc2ccc3cccc(CBr)c3c12 — lower, -3%
- O=C1c2ccccc2-c2nc3ccccc3nc21 — lower, -17%
- CCCCCCCCCCCCCCCCCCNC — higher, 17%
- Oc1ccc(NCn2c(=S)sc3ccccc32)cc1 — lower, -17%
- O=C1C2CC[C@@H]3C(=O)C(Cl)(Cl)[C@@H]3CCC2C1(Cl)Cl (stereo not given in full) — higher, 1%
- CC[n+]1ccc2c(C)c3[nH]c4ccc(O)cc4c3c(C)c2c1 — higher, 7%
- Cc1ccc(-n2cc(-c3ccc(Cl)cc3)c(C#N)c2N)cc1 — lower, -2%
- CC(=O)[O][Bi]([c]1ccccc1)[c]1ccccc1 — higher, 11%
- CC1=C(SCCO)C(=O)c2ccccc2C1=O — lower, -4%
- C/C(=N\O)C1CC2C=C(C#N)C1N(Cc1ccccc1)C2 (stereo not given) — higher, 4%
- Nc1nc(-c2cccnc2)cc(-c2cc(-c3cccnc3)nc(N)n2)n1 — lower, -1%
- CC(C)=CC(=O)O[C@@H]1CC(C)(C)CC2C3=CCC4[C@]56CC[C@](O)(OC5)C(C)(C)C6CC[C@@]4(C)C3(C)CC[C@]21C(=O)O (stereo not given in full) — higher, 44%
- CCC(C)COC(=O)c1ccc(N=Cc2ccc(C=Nc3ccc(C(=O)OCC(C)CC)cc3)cc2)cc1 (stereo not given) — lower, -4%
- O=C(O)c1cccc(-c2c3ccc(=O)cc-3oc3cc(O)ccc23)c1 — lower, -5%
- CN(CCc1ccccn1)c1ccc2c(c1)Cc1ccccc1-2 — higher, 7%
- Cc1cc(S(=O)(=O)/N=C(/NN)NNc2cccc(C(F)(F)F)n2)c(S)cc1Cl — lower, -2%
- O=C1C2C(C(=O)N1c1ccc(OCc3ccccc3)cc1)C1c3ccccc3C2C2CCCCN21 (stereo not given) — lower, -7%
- Nc1ccccc1CC(O)C(=O)O (stereo not given) — higher, 3%
- O=C(O)C1CCCCC1c1c2ccc(=O)c(O)c-2oc2c(O)c(O)ccc12 (stereo not given) — lower, -11%
- Cc1ccc2ccc(O)cc2c1 — lower, -16%
- O=C1C(=O)c2ccccc2C=C1[N+](=O)[O-] — higher, 5%
- COC(=O)c1ccc(NCC2=CC(=O)C=CC2=O)cc1O — higher, 2%
- C(CCSC1=NCCN1)CSC1=NCCN1 (tested in a mixture with another compound) — higher, 9%
- N#Cc1c(N)[nH]c2ccc(Sc3ccccc3)cc12 — higher, 5%
- CCNc1nnc(CSc2nc(-c3ccccc3)c(-c3ccccc3)[nH]2)s1 — lower, -9%
- CC[C@@]1(O)C(=O)OCc2c1cc1n(c2=O)Cc2cc3c(N)cccc3nc2-1 — higher, 13%

In the case of `Oc1cccc2c(Cl)ccnc12`, the growth inhibition is reported as 98% (active).

Same assay, conditions: S. cerevisiae wt1 strain (SPY 50644) growth inhibition; at 11.0 µM; stronger effect = higher value

Point of comparison: `O=C(O)c1cccc(-c2c3ccc(=O)cc-3oc3cc(O)ccc23)c1`, growth inhibition 18%. Against it:
- S=C(S)NN1CCOCC1 — higher, 35%
- COc1cc2c3c(cccc3c1)C(=O)N(CCN(C)C)C2=O — lower, -10%
- COC(=O)C1=C(C)NC(C)=C(C(=O)OCCCN2CCC(c3ccccc3)(c3ccccc3)CC2)C1c1cccc([N+](=O)[O-])c1 (stereo not given) — higher, 69%
- c1ccc2c(c1)Oc1cccc3cccc-2c13 — lower, -8%
- CN(C)CCOc1ccc2c(c1)C/C(=C/c1ncc([N+](=O)[O-])n1C)C2=O — higher, 20%
- Cc1ccc(CCC2=CCCc3c2ccc2ccccc32)cc1 — lower, -5%
- CNC(=O)OCc1c(COC(=O)NC)c(-c2ccc(Cl)c(Cl)c2)n2c1CCC2 — lower, -48%
- Clc1ccccc1C1OC1c1ccccc1Cl (stereo not given) — lower, -61%
- O=[N+]([O-])c1cc(CCl)ccc1CCl — higher, 30%
- O=C1C=CC(=O)c2c(O)c(Nc3ccc(OC(F)(F)F)cc3)c(Cl)c(O)c21 — higher, 26%
- S=c1[nH]nc(Nc2ccc(Cl)cc2)s1 — lower, 6%
- Cn1ccnc1Oc1ccc(Cl)cc1 — higher, 22%
- BrCc1cccc2ccc3cccc(CBr)c3c12 — lower, -4%
- O=C1c2ccccc2-c2nc3ccccc3nc21 — lower, -11%
- CCCCCCCCCCCCCCCCCCNC — lower, 12%
- Oc1ccc(NCn2c(=S)sc3ccccc32)cc1 — lower, -16%
- O=C1C2CC[C@@H]3C(=O)C(Cl)(Cl)[C@@H]3CCC2C1(Cl)Cl (stereo not given in full) — lower, 2%
- CC[n+]1ccc2c(C)c3[nH]c4ccc(O)cc4c3c(C)c2c1 — lower, 3%
- Cc1ccc(-n2cc(-c3ccc(Cl)cc3)c(C#N)c2N)cc1 — lower, 1%
- CC(=O)[O][Bi]([c]1ccccc1)[c]1ccccc1 — higher, 23%
- CC1=C(SCCO)C(=O)c2ccccc2C1=O — lower, -2%
- C/C(=N\O)C1CC2C=C(C#N)C1N(Cc1ccccc1)C2 (stereo not given) — lower, 1%
- CC(Br)C(=O)c1ccc2cc(Br)c3ccccc3c2c1 (stereo not given) — lower, 1%
- Nc1nc(-c2cccnc2)cc(-c2cc(-c3cccnc3)nc(N)n2)n1 — lower, -1%
- CCC(C)COC(=O)c1ccc(N=Cc2ccc(C=Nc3ccc(C(=O)OCC(C)CC)cc3)cc2)cc1 (stereo not given) — lower, -2%
- Oc1cccc2c(Cl)ccnc12 — higher, 38%
- CN(CCc1ccccn1)c1ccc2c(c1)Cc1ccccc1-2 — lower, 6%
- Cc1cc(S(=O)(=O)/N=C(/NN)NNc2cccc(C(F)(F)F)n2)c(S)cc1Cl — lower, -2%
- O=C1C2C(C(=O)N1c1ccc(OCc3ccccc3)cc1)C1c3ccccc3C2C2CCCCN21 (stereo not given) — lower, -10%
- Nc1ccccc1CC(O)C(=O)O (stereo not given) — lower, 13%
- O=C(O)C1CCCCC1c1c2ccc(=O)c(O)c-2oc2c(O)c(O)ccc12 (stereo not given) — lower, -3%
- Cc1ccc2ccc(O)cc2c1 — lower, -19%
- O=C1C(=O)c2ccccc2C=C1[N+](=O)[O-] — lower, 9%
- COC(=O)c1ccc(NCC2=CC(=O)C=CC2=O)cc1O — higher, 68%
- C(CCSC1=NCCN1)CSC1=NCCN1 (tested in a mixture with another compound) — higher, 41%
- N#Cc1c(N)[nH]c2ccc(Sc3ccccc3)cc12 — lower, 1%
- CCNc1nnc(CSc2nc(-c3ccccc3)c(-c3ccccc3)[nH]2)s1 — lower, -19%
- CC[C@@]1(O)C(=O)OCc2c1cc1n(c2=O)Cc2cc3c(N)cccc3nc2-1 — lower, 7%

For `CC(C)=CC(=O)O[C@@H]1CC(C)(C)CC2C3=CCC4[C@]56CC[C@](O)(OC5)C(C)(C)C6CC[C@@]4(C)C3(C)CC[C@]21C(=O)O` (stereo not given in full), the growth inhibition was 85% (active).
